Several values for one entry are separate records, joined by “and”; a condition that tells them apart may be missing. Equal entries are not always repeated. Hit rate of the full screen: of about 16,000 compounds, about 2,600 (16%) were called active. About 20% were inconclusive and are not listed. Calls follow the shape of the dose curve; as a rule, active = well fitted curve in the direction sought with a large enough effect; inconclusive = small, poorly fitted or top-dose-only effect, or effect the other way; inactive = no such curve, though single readings can be large or run the other way. The list is a sample of the results. Some structures have more than one record in an assay (separate samples or runs), and their calls can disagree.
% is scaled to controls: 0 for no effect and ±100 for the full control effect.

Chain of Cytochrome P450 2D6 (Homo sapiens) (P10635 whole entry, looked up): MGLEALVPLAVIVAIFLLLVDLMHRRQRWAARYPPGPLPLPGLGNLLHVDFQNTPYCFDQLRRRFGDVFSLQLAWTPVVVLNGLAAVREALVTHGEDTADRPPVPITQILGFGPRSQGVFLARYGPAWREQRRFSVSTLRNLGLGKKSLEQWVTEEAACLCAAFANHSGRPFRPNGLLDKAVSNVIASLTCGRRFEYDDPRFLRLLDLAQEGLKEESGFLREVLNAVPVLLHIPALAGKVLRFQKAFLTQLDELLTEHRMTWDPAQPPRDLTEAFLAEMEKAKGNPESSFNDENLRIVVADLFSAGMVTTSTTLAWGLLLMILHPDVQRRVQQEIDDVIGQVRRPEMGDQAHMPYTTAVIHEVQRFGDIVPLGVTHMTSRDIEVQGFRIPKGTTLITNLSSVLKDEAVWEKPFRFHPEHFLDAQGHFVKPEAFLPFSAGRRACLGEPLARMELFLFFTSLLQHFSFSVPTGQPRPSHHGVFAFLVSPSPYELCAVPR

This assay concerns the target Cytochrome P450 2D6 (Homo sapiens) (UniProt P10635). Put plainly: Cytochrome panel assay with activity outcomes. The note with it: recombinant CYP, pro-luciferin dealkylation, luminescence, p450-cyp2d6; series mostly up to 57.1 µM.
As for `Cc1cnc(CNc2nc(-c3ccc4c(c3)OCO4)nc3ccccc23)cn1`, the AC50 is 15.8 µM (active). On the same count and under the same terms, to `c1ccc(-c2csc3ncn4cnnc4c23)cc1` belongs “inactive”.

Regarding `CCCC1(C(=O)OC)C=C2C(=C(C)C(=O)C2C)CN1` (stereo not given), the AC50 entry was “inactive”. In the case of `CCN(CC)S(=O)(=O)c1cccc2c(N(C)C)cccc12`, the AC50 entry is “inactive”. Same read-out and setting: to `O=C1C2CCCN2c2ccc(S(=O)(=O)N3CCOCC3)cc2N1Cc1cccc(C(F)(F)F)c1` (stereo not given) belongs “inactive”; to `C=CCCC(=O)Nc1nc(C)c(-c2csc(Nc3ccc(Cl)cc3)n2)s1`, 17.8 µM (active); to `COc1ccc(O[C@H]2C=C[C@@H](c3ccccc3)O[C@H]2COC(=O)CC/C(C)=N\O[C@@H](C)CN2CCCc3nc(C)c(C)cc32)cc1`, 3.16 µM (active).

Turning to `N#CCCn1c(=O)c(-c2cc(F)cc(F)c2)nc2cnc(Nc3ccccc3)nc21`, the AC50 entry is “inactive”. Consider `O=C1C2=C(Nc3cc([N+](=O)[O-])ccc3N2)O[C@@H]1c1c[nH]c2ccc(COc3ccccc3)cc12`, for which the activity, negative = inhibition is 5.7% [at 11.4 µM] (inactive).

`CC(C)NC[C@@H](O)COc1ccc(COCCOC(C)C)cc1`: the AC50 entry is “inactive”. As to `COc1ccc(-n2c(=S)[nH]c3cc(C(=O)NCCCN4CCCC4=O)ccc3c2=O)cc1`, the AC50 result is “inactive”. In the case of `O=C(Nc1cccc(-c2nc3ncccc3o2)c1)c1sc2cc(Cl)ccc2c1Cl`, the AC50 result is “inactive”. Consider `CC(C)(C)C(=O)N1CCC(O)(CS(=O)(=O)Cc2ccc(Cl)cc2)CC1`, for which the AC50 entry was “inactive”. Regarding `COc1ccc(NC(=O)C(=O)NNC(=O)c2cccs2)c(OC)c1`, the AC50 result was “inactive”.

On to `COc1ccc(NC(=O)N2CC3(CCN(S(C)(=O)=O)CC3)C2)cc1`, for which the AC50 result was “inactive”. The same measure, in the same setting: in the case of `Cc1cccc(C)c1NC(=O)[C@H](C)N` it was “inactive”; in that of `COc1cc(NC(=O)c2cc3nc(-c4ccccc4)cc(-c4ccccc4)n3n2)cc(OC)c1OC`, “inactive”; in that of `Cc1ccc(SCCNC(=O)c2ccc(C)c(S(=O)(=O)Nc3ccccc3C)c2)cc1`, 7.94 µM (active). For `COc1ccc(Nc2nnc(-c3ccc(N4CCOCC4)c([N+](=O)[O-])c3)c3ccccc23)cc1`, the AC50 entry was “inactive”. Same read-out and setting: in the case of `O=C(Nc1ccc(S(=O)(=O)N2CCOCC2)cc1)c1ccc(CN2CCc3ccccc3C2)cc1` it was 0.178 µM (active). On to `Cc1cc2c(c(=O)o1)[C@@H](O)[C@H]1O[C@@H]1C2=O`, for which the activity, negative = inhibition is 3.46% [at 11.4 µM] (inactive). On to `O[C@H](CN1CCN(c2cccc(Cl)c2)CC1)C(c1ccccc1)c1ccccc1`, for which the AC50 was 12.6 µM (active) and inactive. On the same count and under the same terms, in the case of `Cc1ccc2[nH]c(=O)c(NC(N)=S)nc2c1` it was “inactive”. On to `O=S(=O)(O)c1cc(N=Nc2cccc3ccccc23)c(O)c2ncccc12`, for which the activity, negative = inhibition is -9.94% [at 11.4 µM] (inactive). `COc1ccc(/C=C/C(=O)NCc2cn(C)nc2C)cc1COc1ccc(Br)cc1`: the AC50 entry was “inactive”. Same read-out and setting: in the case of `COCc1nc2c([nH]1)c(=O)n(C)c(=O)n2CC(C)C` it was “inactive”; in that of `COc1ccc(NS(=O)(=O)c2ccc(I)cc2)cc1N1CCN(C)CC1`, “inactive”. With `COc1ccc(-c2nn3cnnc3s2)cc1OC`, the AC50 result is “inactive”. Regarding `O=C(c1ccccc1-c1nc(-c2ccccc2)no1)N1CCOCC1`, the AC50 entry was “inactive”. As for `Cc1noc(C)c1C(=O)N1CCC[C@@]2(CCN(c3ccccc3)C2)C1`, the AC50 result is “inactive”. Consider `N#Cc1ccc(C(=O)Nc2ccc(N3CCN(C(=O)c4ccco4)CC3)cc2)c(F)c1`, for which the AC50 result is “inactive”.

As to `O=C(Nc1cccnc1Cl)C1c2ccccc2Oc2ccccc21`, the AC50 result is “inactive”. The same measure, in the same setting: to `CNC(=O)[C@@H]1O[C@@H](n2cnc3c(NCc4ccc(N)cc4)ncnc32)[C@@H](O)[C@H]1O` belongs “inactive”; to `O=C(Cc1ccccc1)Nc1ccccc1N1CCOCC1`, “inactive”. `N[C@@H](Cc1[nH]nc2ccccc12)C(=O)O`: the activity, negative = inhibition is 3.39% [at 11.4 µM] (inactive). Regarding `CC(=O)OC[C@@H]1O[C@H](C/C=N\O[C@@H](C)c2cn([C@H](CO)Cc3ccccc3)nn2)C=C[C@@H]1OC(C)=O`, the activity, negative = inhibition is 6.63% [at 11.4 µM] (inactive) and -11.6% [at 11.4 µM] (inactive). The same measure, in the same setting: in the case of `CCCCSCc1nc2nc(Cl)c(Cl)nc2[nH]1` it was -12.2% [at 11.4 µM] (inactive). For the molecule `COc1ccccc1NC(=S)NCCc1ccccc1`, the AC50 was 7.08 µM (active).

As for `O=C(N/N=C/c1ccc([N+](=O)[O-])s1)c1ccccc1Br`, the AC50 result is “inactive”. Still for that read-out and setting: to `O=c1c(-c2ccc(Cl)cc2)nc2cnc(N3CCNCC3)nc2n1Cc1ccc(F)cc1` belongs “inactive”; to `COc1cc(C(=O)Nc2cc(C(F)(F)F)ccc2Cl)cc(OC)c1OC`, “inactive”; to `Cc1cccn2c(/C=N/OCc3ccc(F)cc3)c(-c3ccc(Cl)cc3)nc12`, “inactive”. `CCOc1ccccc1/C=C(\C#N)C(N)=O`: the activity, negative = inhibition is 1.77% [at 11.4 µM] (inactive).

Consider `COc1cc(N=C(N)N=C(N)N)c2ncccc2c1`, for which the activity, negative = inhibition is -2.16% [at 11.4 µM] (inactive).

Take `CC1=C(C(=O)N2CCCCCC2)C2(CCC(C)CC2)OC1=O` (stereo not given): the AC50 result is “inactive”. Still for that read-out and setting: in the case of `c1ccc2c3c([nH]c2c1)[C@@H]1[C@H]2CC[C@H]([C@H]4CCCN[C@H]42)N1CC3` it was 7.94 µM (active). Same read-out and setting: to `Cc1ccc(-n2nnnc2SCC(=O)NNC(=O)c2ccco2)c(C)c1` belongs “inactive”; to `CC(C)CC(=O)N1CCC(N2CCN(c3ccccc3)CC2)CC1`, “inactive”; to `COc1ccc(CNc2ncnc3ccc(-c4cccnc4)cc23)c(OC)c1`, 10 µM (active). Consider `CNC[C@@H](SC)c1ccc(O)c(O)c1`, for which the activity, negative = inhibition was 2.56% [at 11.4 µM] (inactive). Consider `O=C(NC(=S)NNC(=O)c1cccs1)c1ccco1`, for which the AC50 result is “inactive”. Take `COc1ccc(NC(=O)NCCCN2CCCCC2C)cc1` (stereo not given): the AC50 is 1.58 µM (active). On the same count and under the same terms, to `O=C(Oc1ccccc1)N1CCC[C@@]2(CCN(c3ccccn3)C2)C1` belongs 7.94 µM (active); to `CC(=O)Nc1ccc(Nc2ncnc3c2cnn3-c2ccccc2)cc1`, “inactive”. As to `CC12c3ccccc3C(c3ccccc31)C1C(=O)N(Cc3cccnc3)C(=O)C12` (stereo not given), the AC50 entry was “inactive”. `Cc1cc(C)n(-c2nc(Nc3ccccc3C)nc(-n3nc(C)cc3C)n2)n1`: the AC50 entry is “inactive”. For `CCOC(=O)C1=C(C)N=C2c3ccccc3C(=O)C2C1c1ccc(Cl)cc1` (stereo not given), the AC50 is 15.8 µM (active).

`CO[C@H]1[C@@H](OC(N)=O)[C@H](O)[C@@H](Oc2ccc3c(O)c(NC(=O)c4ccc(O)c(CC=C(C)C)c4)c(=O)oc3c2C)OC1(C)C`: the AC50 entry was “inactive”. For the molecule `O=C(O)/C=C/c1cn(-c2ncc(C(F)(F)F)cc2Cl)c2ccccc12`, the AC50 result is “inactive”. `COC(=O)c1ccc(Oc2cc(C)nc(-n3nc(C)cc3C)n2)cc1`: the AC50 entry was “inactive”. As for `S=C(CSc1ccccc1)Nc1cccc2ccccc12`, the activity, negative = inhibition was -5.75% [at 11.4 µM] (inactive). Take `c1ccc(-n2cnc3cc(NCc4cccs4)ccc32)cc1`: the AC50 was 1.12 µM (active). The same measure, in the same setting: in the case of `COc1ccc(CN2CN(c3ccc(Cl)cc3)C(=O)N(n3cnnc3)C2)cc1` it was “inactive”; in that of `Cc1cnc(CNc2ncnc3ccc(-c4ccc5c(c4)OCO5)cc23)cn1`, 12.6 µM (active); in that of `CC(=O)O[C@@H](C)C[N+](C)(C)C`, “inactive”. As for `Nc1nc2c(C(=O)NCc3cccs3)nnn2c2cccc(Cl)c12`, the activity, negative = inhibition is 6.61% [at 11.4 µM] (inactive). Regarding `COCCCN1C(=O)C(=O)/C(=C(/O)c2ccc(OC)cc2C)C1c1cccnc1` (stereo not given), the AC50 result is “inactive”.

With `COc1ccccc1-c1ccc2ncnc(Nc3ccccc3)c2c1`, the AC50 was 10 µM (active). Consider `N[C@H](Cn1ccc(=O)n(Cc2ccccc2C(=O)O)c1=O)C(=O)O`, for which the AC50 result is “inactive”. For the molecule `COc1ccc(Cc2nnc(NC(=O)CSc3ccc(C)cc3)s2)cc1OC`, the AC50 result was “inactive”. Turning to `CCCc1nnc(NC(=O)CCC(=O)N2CCN(c3ccccn3)CC2)s1`, the AC50 result is “inactive”.

For `CN1C(=C2C(=O)OC(C)(C)OC2=O)Sc2ccccc21`, the AC50 entry is “inactive”. On to `CCOc1ccc(NC(=S)NC(=O)/C=C/c2ccc(C)cc2)c([N+](=O)[O-])c1`, for which the AC50 result was “inactive”. For the molecule `COc1cccc2c1C(=O)c1c(O)c3c(c(O)c1C2=O)C[C@@](O)(C(=O)CO)C[C@H]3O[C@H]1C[C@@H](N)[C@H](O)[C@@H](C)O1.[W]`, the activity, negative = inhibition was 4.97% [at 11.4 µM] (inactive).

For `Cc1ccc(S(=O)(=O)NCc2cccc([N+](=O)[O-])c2)cc1`, the activity, negative = inhibition is 1.17% [at 11.4 µM] (inactive). For the molecule `CCn1c(CCNC(=O)c2ccccc2Cl)n[nH]c1=S`, the AC50 result was “inactive”.

Regarding `O=C(NCc1nc2ccccc2[nH]1)[C@H]1C[C@@H]1[C@H](NP(=O)(c1ccccc1)c1ccccc1)c1ccccc1`, the AC50 entry was “inactive”. As for `NNC(=O)c1ccc[n+](CCc2ccccc2)c1`, the AC50 was 2 µM (active). Same read-out and setting: in the case of `COC(=O)c1[nH]c2cc(OC)ccc2c1NC(=O)c1ccc2c(c1)OCO2` it was 22.4 µM (active). Take `COc1ccccc1NC(=O)[C@H](COCc1ccccc1)NC(=O)OC(C)(C)C`: the AC50 result is “inactive”. For `C[C@@](N)(Cc1ccc(O)c(O)c1)C(=O)O`, the AC50 entry was “inactive”. Same read-out and setting: to `CCCS(=O)(=O)N1CCCC(C(=O)N2CCOCC2)C1` (stereo not given) belongs “inactive”; to `COC(=O)[C@@H]1C[C@H]1[C@@H](NC(=O)c1cc(C)nn1C)c1ccccc1`, 12.6 µM (active); to `Cc1ccsc1-c1nc(-c2ccccc2)c(-c2ccccc2)[nH]1`, “inactive”.

Regarding `CN(C)CCCNC(=O)c1cc2c3ccccc3n(C)c2s1`, the AC50 result was “inactive”. In the case of `CNc1ccnc(-c2ccccc2C)n1`, the AC50 entry was “inactive”. Still for that read-out and setting: in the case of `Cn1c(=O)c2c3c(sc2n2cnnc12)CCC3` it was “inactive”. Consider `O=c1cnc2cnc(Oc3ccccc3)nc2n1CCc1ccccc1`, for which the AC50 result was “inactive”. The same measure, in the same setting: in the case of `CC1CCN(c2ccc(/C=N/n3nnnc3N)cc2[N+](=O)[O-])CC1` it was “inactive”; in that of `CCc1ccc(-c2cc(C(=O)NCc3ccco3)c3ccccc3n2)s1`, “inactive”.

These data come from PubChem BioAssay AID1851 (National Center for Advancing Translational Sciences (NCATS), 2009).
